# From PubChem
# NLRP3 yeast inh = NALP3 inflammasome inhibitors in reconstituted yeast, primary screen, luminescence, uHTS; Yeast reconstituted NLRP3/ASC/caspase-1, beta-gal luminescence, 24 h; inhibition, % at 10 µM; actives 0.39% (n = 330,000);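 active means inhibition of 50% or more; inactive means inhibition below 50%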;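 further: plate controls were induced DMSO wells for no effect and uninduced yeast grown without galactose for full effect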
# TIM10 inh = growth inhibitors of isogenic TIM10 control yeast, primary screen, counter-screen for tim10-1 yeast inhibitor project, luminescence, uHTS; AID 463195, 2010; S. cerevisiae TIM10 strain growth, BacTiter-Glo luminescence, 24 h; inhibition, % at 10 µM; actives 1.4% (n = 330,000);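 active means inhibition of 40% or more at the single tested concentration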;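 further: wild-type TIM10 isogenic control strain grown at permissive 25 °C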
# tim23-1 inh = growth inhibitors of tim23-1 mutant yeast, primary screen, luminescence, uHTS; S. cerevisiae tim23-1 growth, BacTiter-Glo luminescence, 24 h; inhibition, % at 20 µM; actives 1.3% (n = 330,000);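 active means growth inhibition of the mutant yeast at or above 50%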;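 further: temperature-sensitive mutant grown at 25 °C; plate controls were DMSO-treated mutant yeast for no effect and medium wells lacking yeast for full effect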
# CR mimetic SO = reduction of superoxide in aged yeast, primary screen, HTS; actives 0.18% (n = 330,000); S. cerevisiae aged cells, superoxide DHE fluorescence; active compounds read low; superoxide response (% of plate mean), % at 10 µM;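 active means superoxide response under a set limit, about three screen SD below normal, cut at about 65% in these data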;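 further: yeast aged for seven days with compound at 30 °C before DHE staining; 100% = average MFI of all compound-treated wells on the plate with controls excluded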
# tim10-1 inh = growth inhibitors of tim10-1 mutant yeast, primary screen, luminescence, uHTS. actives 2.2% (n = 330,000). S. cerevisiae tim10-1 ts strain growth, BacTiter-Glo, 24 h. inhibition, % at 20 µM;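 active means inhibition of at least 40%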;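 further: mutant grown at 25 °C; 0% = DMSO wells with yeast and 100% = wells holding no yeast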
# tim23-1 conf = tim23-1 mutant yeast growth inhibitors, confirmation, luminescence, single concentration; shares compounds with tim23-1 inh; S. cerevisiae tim23-1 growth, BacTiter-Glo luminescence, 24 h; inhibition, % at 20 µM; actives 83% (n = 4,400);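 active means inhibition above about 39% in either of two replicate wells at 20 µM, limit read from the data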;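 further: temperature-sensitive tim23-1 mutant grown at 25 °C; 0% = DMSO wells with yeast and 100% = medium wells without yeast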
# Active calls of the source: *; i = inactive; . = not tested or not shown. Rows were chosen to be rich in hits. Some 3.8% of all compounds tested hit in one or more screens of this group.
SMILES,NLRP3 yeast inh,TIM10 inh,tim23-1 inh,CR mimetic SO,tim10-1 inh,tim23-1 conf
CCOc1ccc(NC(=O)/C=C/c2ccccc2)c([N+](=O)[O-])c1,25,-7,7,103,11,.
FC(F)(F)c1cccc(NC(=S)NC(c2ccccc2)c2ccccc2)c1,.,.,.,91,.,.
O=C(/C=C/c1ccccc1Cl)c1cccnc1,-14,4,15,87,29,.
Cc1cccc(S(=O)(=O)Nc2nc3ccccc3nc2OC(C)C)c1,18,39,53*,98,28,49*
COc1cc(N(C)C)c([N+](=O)[O-])cc1C(=O)N1CCN(Cc2ccccc2)CC1,-11,0,12,88,17,.
Cc1nc(Cl)c(C(=O)NC(=O)Nc2cccc(C(F)(F)F)c2)c(C)c1[N+](=O)[O-],9,-3,3,92,19,.
Nc1ccc(N=Nc2ccccc2O)c(N)c1,42,22,55*,129,25,46*
Cc1cc(C(=O)Nc2ccc(Cl)cc2)c(C)n1-c1ccccc1,10,36,56*,96,39,54*
CCC1CCc2sc(C(=O)N(C)CC(=O)Nc3ccc(OC)cc3)cc2C1 (stereo unspecified),38,0,51*,105,33,45*
CCOC(=O)c1nnsc1Nc1ccc(C)c(C)c1,40,9,1,96,10,.
O=C(CSCc1c[nH]c(=O)[nH]c1=O)OCC(=O)c1ccc(Br)cc1,9,7,7,94,3,.
CC(C)(C)N(Cc1ccccc1)C(=O)CCc1ccccc1,-25,23,7,89,28,.
COc1ccc(Cl)cc1NC(=O)COC(=O)c1cc(NS(=O)(=O)c2cccs2)ccc1O,4,8,6,104,1,.
Nc1n[nH]c(C2CC2)c1N=Nc1ccc(Cl)c(Cl)c1,30,39,69*,113,35,9
NNC(=O)c1oc2nc(-c3ccccc3)cc(-c3ccccc3)c2c1N,11,23,59*,94,39,-19
CC(=O)NC1C(=O)N(Cc2ccccc2)c2ccc(Br)cc21 (stereo unspecified),8,-12,21,104,5,.
COc1cc(CNC(=O)CCn2nc(C)c3c(C)n(-c4ccccc4)nc3c2=O)cc(OC)c1OC,14,-8,10,111,17,.
CCN=C(NS(=O)(=O)c1ccc(Br)cc1)c1ccc(Cl)cc1,6,6,13,99,1,.
CSc1nc2ccc(NS(=O)(=O)c3ccc(Br)s3)cc2s1,18,28,61*,116,29,62*
Cc1cccc(NC(=S)N/N=C/c2c[nH]c3ccccc23)c1,12,6,64*,104,38,-6
COC(=O)c1cc(S(=O)(=O)N2CCN(c3ccccc3)CC2)c[nH]1,10,-3,0,102,-11,.
NS(=O)(=O)c1ccc(CCNC(=O)CNS(=O)(=O)c2cccc(Br)c2)cc1,-12,-12,4,95,10,.
Nc1n[nH]c(C2CC2)c1N=Nc1ccc(Cl)cc1,21,25,69*,105,8,24
O=C(N/C(=C\c1ccco1)C(=O)N1CCCC1)c1cccs1,7,11,52*,116,9,3
Cc1ccc(S(=O)(=O)N/N=C/c2cccc([N+](=O)[O-])c2)cc1,-4,-5,22,87,27,.
SMILES,NLRP3 yeast inh,TIM10 inh,tim23-1 inh,CR mimetic SO,tim10-1 inh,tim23-1 conf
Cc1cccc(C2=NN(c3ccccc3)[C@H](CO)[C@H]2c2ccc(Cl)cc2)c1,.,4,51*,100,20,38
CC1(c2ccccc2)CC(C)(C)N2C(=O)C(=O)c3cccc1c32 (stereo unspecified),3,-4,61*,82,38,56*
Cc1[nH][nH]c(=O)c1C(c1ccc(-c2ccc(Cl)c(Cl)c2)o1)c1c(C)[nH][nH]c1=O,11,-4,75*,109,35,46*
COc1ccc(CC(=O)NCc2nc(-c3ccccc3)no2)cc1,14,-4,17,105,12,.
Cc1ccc(C)c(N2CCN(C(=O)c3ccc(N4CCCC4=O)cc3)CC2)c1,-2,13,29,86,36,.
CCN(CC)c1ccc2c(C)c(-c3ccc(N)cc3)c(=O)oc2c1,14,38,55*,95,24,67*
CN1CCN(C(=O)/C(=C/c2cn(S(=O)(=O)N(C)C)c3ccccc23)NC(=O)c2ccccc2Cl)CC1,0,4,-6,117,6,.
COC(=O)C1=C(C)N=c2s/c(=C/c3ccoc3)c(=O)n2C1c1ccccc1 (stereo unspecified),13,29,50*,99,37,50*
COc1ccc(NC(=O)COC(=O)C2C3CC4OC(=O)C2C4C3)cc1 (stereo unspecified),15,-13,-5,91,12,.
COC(=O)c1ccccc1NC(=O)c1nc(S(=O)(=O)Cc2ccccc2)ncc1Cl,8,28,38,83,38,.
O=C(COC(=O)CCc1ccccc1)NNC(=O)c1ccccc1,0,-11,10,98,5,.
CCCc1ccc(S(=O)(=O)N/N=C(/C)c2ccc3c(c2)OCO3)cc1,20,14,53*,104,35,48*
Cn1nc(C(=O)N2CCCCC2)c2c1-c1ccccc1S(=O)(=O)C2,0,1,11,101,11,.
O=[N+]([O-])c1ccc(N/N=C/c2cccc(O)c2)cc1,16,6,83*,90,39,40*
CCN(C(=O)c1cnc(NC(C)C)cc1C(F)(F)F)c1ccc(Cl)cc1Cl,-9,-8,34,93,16,.
COc1ccc2c(c1)-c1nc(NC(=O)c3cccs3)sc1CC2,41,30,53*,92,38,48*
COc1cc(Br)cc(/C=N/NC(=O)Cc2ccccc2)c1O,1,29,37,103,3,.
CC(C(Sc1ccccc1N)c1ccccc1)[N+](=O)[O-] (stereo unspecified),36,27,58*,i,29,57*
O=C(Cn1nc(Cl)nc1Cl)c1ccc2c(c1)OCCO2,6,16,55*,103,26,38
Cc1ccc(C2C3=C(CC(C)(C)CC3=O)N=C3c4ccccc4C(=O)C32)cc1 (stereo unspecified),9,17,28,96,20,.
COc1ccc(C(=O)Nc2ccc(Nc3ccccc3)cc2)cc1[N+](=O)[O-],30,0,52*,100,21,38
CCC1CCCCN1S(=O)(=O)c1ccc(NC(=O)c2ccncc2)cc1 (stereo unspecified),-5,24,79*,117,32,30
Cc1c(O)cc2c(c1O)C(=O)CC(c1ccccc1)O2 (stereo unspecified),0,31,51*,101,38,48*
CN(CC(=O)Nc1ccc(F)cc1)C(=O)CN1C(=O)c2cccc([N+](=O)[O-])c2C1=O,7,-1,7,89,7,.
Oc1ccc(Cl)cc1C1=NNC(c2cc(Br)cc3c2OCOC3)C1 (stereo unspecified),1,26,56*,101,40,56*
